Results from PubChem BioAssay AID1159580 (chemical genetic matrix, 2015).
The campaign covered roughly 5,500 compounds. About 2,000 (36%) were called active. Another 18% or so got no clear call; they are omitted. No stated cut-off is given here; in the data, active means normalized growth mostly below about 0.91 (no sharp cut-off); inconclusive means no clear call, values can overlap the other calls; inactive means mostly above about 0.92. The list shows a part of the results.

Experiment: chemical genetic growth profiling, strain panel (AID 1159580);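 further: tested at 20 µM; growth read once vehicle control cultures reached saturation at 30 °C; 1 = growth at the plate median or of vehicle wells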
Details: S. cerevisiae deletion strains, growth OD

Measured: normalized growth

CC(=O)c1cc(CC=C(C)C)c(O)c(CC=C(C)C)c1
active: locus YBR021W, strain FUR4, stronger effect = lower value 1.42 [resistant] | locus YDR162C, strain NBP2, stronger effect = lower value 0.665 | locus YHR030C, strain SLT2, stronger effect = lower value 0.878
inactive: locus YAL013W, strain DEP1, stronger effect = lower value 0.924 | locus YAL021C, strain ccr4, stronger effect = lower value 1 | locus YAL026C, strain drs2, stronger effect = lower value 1.01 | locus YAL030W, strain snc1, stronger effect = lower value 1.01 | locus YBL061C, strain skt5, stronger effect = lower value 1 | locus YBR009C, strain hhf1, stronger effect = lower value 1 | locus YBR023C, strain chs3, stronger effect = lower value 1 | locus YBR171W, strain sec66, stronger effect = lower value 1.01 | locus YBR229C, strain ROT2, stronger effect = lower value 0.989 | locus YBR231C, strain swc5, stronger effect = lower value 1 | locus YBR279W, strain paf1, stronger effect = lower value 1.02 | locus YCL011C, strain gbp2, stronger effect = lower value 1.01 | locus YCL016C, strain dcc1, stronger effect = lower value 1.01 | locus YCL029C, strain bik1, stronger effect = lower value 0.96 | locus YCL061C, strain MRC1, stronger effect = lower value 1.01 | locus YCL069W, strain vba3, stronger effect = lower value 1 | locus YCR088W, strain abp1, stronger effect = lower value 1 | locus YDL005C, strain med2, stronger effect = lower value 1.02 | locus YDL035C, strain GPR1, stronger effect = lower value 0.947 | locus YDL040C, strain nat1, stronger effect = lower value 1.01 | locus YDL074C, strain BRE1, stronger effect = lower value 0.797 | locus YDL101C, strain DUN1, stronger effect = lower value 0.945 | locus YDL134C, strain PPH21, stronger effect = lower value 0.987 | locus YDL185W, strain tfp1, stronger effect = lower value 0.927 | locus YDL192W, strain arf1, stronger effect = lower value 0.919 | locus YDR001C, strain nth1, stronger effect = lower value 1 | locus YDR069C, strain doa4, stronger effect = lower value 1 | locus YDR101C, strain arx1, stronger effect = lower value 0.969 | locus YDR137W, strain rgp1, stronger effect = lower value 0.939 | locus YDR150W, strain NUM1, stronger effect = lower value 0.969 | locus YDR159W, strain sac3, stronger effect = lower value 1.02 | locus YDR195W, strain ref2 1.06 | locus YDR297W, strain sur2, stronger effect = lower value 1.01 | locus YDR318W, strain mcm21, stronger effect = lower value 0.971 | locus YDR334W, strain swr1, stronger effect = lower value 1.01 | locus YDR335W, strain msn5, stronger effect = lower value 1.02 | locus YDR388W, stronger effect = lower value 0.977 | locus YDR392W, strain spt3, stronger effect = lower value 0.977 | locus YDR502C, strain sam2, stronger effect = lower value 0.955 | locus YEL003W, strain gim4, stronger effect = lower value 1.01 | locus YEL037C, strain rad23, stronger effect = lower value 1 | locus YEL061C, strain CIN8 (second series), stronger effect = lower value 1.01 | locus YEL061C, strain CIN8, stronger effect = lower value 0.989 | locus YER015W, strain faa2, stronger effect = lower value 1 | locus YER016W, strain bim1, stronger effect = lower value 1.01 | locus YER110C, stronger effect = lower value 0.966 | locus YER111C, strain swi4, stronger effect = lower value 1.02 | locus YER155C, strain BEM2 (second series), stronger effect = lower value 1.03 | locus YER155C, strain BEM2, stronger effect = lower value 1 | locus YER167W, strain BCK2, stronger effect = lower value 0.992 | locus YFR010W, strain ubp6, stronger effect = lower value 1.01 | locus YGL078C, strain dbp3, stronger effect = lower value 0.984 | locus YGL086W, strain mad1, stronger effect = lower value 0.953 | locus YGL167C, strain pmr1, stronger effect = lower value 0.987 | locus YGL173C, strain kem1, stronger effect = lower value 1.01 | locus YGL227W, strain vid30, stronger effect = lower value 1.01 | locus YGL240W, strain doc1, stronger effect = lower value 1.03 | locus YGL248W, strain PDE1, stronger effect = lower value 0.93 | locus YGL253W, strain hxk2, stronger effect = lower value 1.01 | locus YGR078C, strain PAC10, stronger effect = lower value 0.922 | locus YGR135W, strain pre9, stronger effect = lower value 0.978 | locus YGR252W, strain gcn5, stronger effect = lower value 0.921 | locus YHR013C, strain ard1, stronger effect = lower value 1.06 | locus YHR027C, strain rpn1, stronger effect = lower value 1 | locus YHR079C, strain IRE1 (second series), stronger effect = lower value 0.97 | locus YHR094C, strain hxt1, stronger effect = lower value 0.982 | locus YHR129C, strain ARP1, stronger effect = lower value 0.97 | locus YHR142W, strain chs7, stronger effect = lower value 0.995 | locus YHR200W, strain rpn10, stronger effect = lower value 0.963 | locus YIL066C, strain RNR3, stronger effect = lower value 0.965 | locus YIL073C, strain SPO22, stronger effect = lower value 0.846 | locus YIL125W, strain kgd1, stronger effect = lower value 0.984 | locus YIR030C, strain dcg1, stronger effect = lower value 0.98 | locus YJL092W, strain hpr5, stronger effect = lower value 1.01 | locus YJL095W, strain BCK1 (second series), stronger effect = lower value 1.01 | locus YJL095W, strain BCK1, stronger effect = lower value 0.9 | locus YJL115W, strain asf1, stronger effect = lower value 1.02 | locus YJL129C, strain trk1, stronger effect = lower value 0.974 | locus YJL134W, strain LCB3, stronger effect = lower value 0.983 | locus YJL154C, strain vps35, stronger effect = lower value 1.02 | locus YJL164C, strain tpk1, stronger effect = lower value 0.999 | locus YJL166W, strain qcr8, stronger effect = lower value 1.02 | locus YJL168C, strain set2, stronger effect = lower value 0.984
